The list is not random: actives were taken first. Their share in the collection is about 19%.
HepG2 tox-1 = qHTS for Inhibitors of TGF-b: Cytotox Counterscreen; Potency, µM (series often up to 46.1 µM), hits mostly cytotoxic; AID 588856, 2011; actives 0.76% (n = 410,000); HepG2 CAGA-GFP viability, ATP luminescence, 18 h
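HepG2 CAGA-GFP cells (1000/well, DMEM with 1% FBS) received compound, then TGF-beta at 500 pg/mL final, and were incubated 18 hours at 37 degrees C. Viability was read by CellTiter-Glo luminescence. Media-only wells were set as complete cell-killing and DMSO as no toxicity.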
DT40 TDP1 CPT = qHTS for Inhibitors of human tyrosyl-DNA phosphodiesterase 1 (TDP1): qHTS in cells in presence of CPT; chicken DT40 Tdp1-/-;hTDP1 cells + 20 nM CPT, ATP luminescence, 48 h; Potency, µM (titrated, usually from 46.2 µM), hits mostly inhibitors; actives 12% (n = 420,000); note: nearly all actives have a fitted effect of over 55% in size
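Cell growth measured by CellTiter-Glo luminescence after a minimum 48 h, 37 C compound exposure with 20 nM CPT in Tdp1-knockout DT40 cells stably expressing hTDP1, seeded 400/well; qHTS titration format.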
TDP1 cell noCPT = qHTS for Inhibitors of human tyrosyl-DNA phosphodiesterase 1 (TDP1): qHTS in cells in absence of CPT; Potency, µM (doses to about 46.2 µM), actives largely listed as inhibitors; AID 686978, 2013; DT40 Tdp1-/- hTDP1 cells, no CPT, ATP luminescence, 48 h; actives 15% (n = 420,000); note: nearly all actives have a fitted effect of over 55% in size
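DT40 Tdp1-/-;hTDP1 cells, no CPT (DMSO vehicle only), 400 cells/well; compounds pin-transferred; ≥48 hr, 37 °C; CellTiter-Glo 30 min RT dark, luminescence read.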
ASM inhibitor = Inhibitors of Secretory Acid Sphingomyelinase (S-ASM): qHTS; Sphingomyelin phosphodiesterase (Homo sapiens), P17405; placental ASM, HMU-PC fluorogenic substrate, 60 min; Potency, µM (highest dose often 57.5 µM), actives largely listed as inhibitors; actives 0.006% (n = 340,000)
Target sequence (P17405 47-631 limits assumed): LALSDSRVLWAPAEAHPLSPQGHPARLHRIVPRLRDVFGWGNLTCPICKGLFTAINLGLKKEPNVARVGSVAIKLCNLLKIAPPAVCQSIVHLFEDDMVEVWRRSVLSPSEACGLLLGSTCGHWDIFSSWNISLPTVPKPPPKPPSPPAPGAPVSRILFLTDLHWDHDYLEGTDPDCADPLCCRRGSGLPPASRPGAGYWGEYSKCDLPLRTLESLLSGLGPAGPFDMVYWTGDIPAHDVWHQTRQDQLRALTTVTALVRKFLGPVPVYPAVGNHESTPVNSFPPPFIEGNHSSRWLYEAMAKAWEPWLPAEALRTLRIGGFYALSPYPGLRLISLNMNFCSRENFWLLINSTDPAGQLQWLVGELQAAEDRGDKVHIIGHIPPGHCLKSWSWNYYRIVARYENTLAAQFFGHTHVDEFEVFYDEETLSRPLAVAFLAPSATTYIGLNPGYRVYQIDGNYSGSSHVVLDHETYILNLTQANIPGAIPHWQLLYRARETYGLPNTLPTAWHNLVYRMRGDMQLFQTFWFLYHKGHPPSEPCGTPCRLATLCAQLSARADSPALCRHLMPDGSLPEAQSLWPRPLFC
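HMU-PC0 cleavage (9 uM final) by human placental ASM, 60 min at 37 °C following 10 min compound exposure at RT; stopped at pH 10, fluorescence Ex 386/Em 447 nm.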
TGFb SMAD3 inh = qHTS for Inhibitors of TGF-b | Potency, µM (top dose mostly 46.1 µM), usual class: inhibitors | AID 588855, 2011 | HepG2 CAGA-GFP TGF-b/SMAD3 reporter, GFP fluorescence, 18 h; TGF-beta stimulated, 500 pg/mL final | actives 1.2% (n = 410,000); note: nearly all actives have a fitted effect of over 65% in size
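Inhibition of TGF-beta-driven CAGA-GFP reporter expression in HEPG2 cells is measured by cellular GFP fluorescence after 18 h stimulation with 500 pg/mL recombinant TGF-beta in 1% FBS medium at 37 degrees C.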
IL1B secr inh = qHTS for Inhibitors of Inflammasome Signaling: IL-1-beta AlphaLISA Primary Screen; AID 743279, 2014; activity change, % at 57.5 µM; THP-1 LPS/ATP IL-1B secretion, AlphaLISA, 16 h; active compounds read low; actives 4.7% (n = 360,000); in the data active = activity change below about -50%; inconclusive = mostly about -30% to -49%
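Secreted IL-1B measured by AlphaLISA bead assay after 16 h compound exposure of THP-1 cells; compounds (final up to 57.5 uM) added 1 h before LPS (250 ng/mL) and ATP (1.25 mM) stimulation; lower signal means less secretion.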
TGFb confirm = qHTS for Inhibitors of TGF-b: Confirmation of Cherry Picks; shares compounds with TGFb SMAD3 inh; HepG2 CAGA-GFP TGF-b reporter, GFP fluorescence, 18 h; cells stimulated with TGF-beta, 500 pg/mL; actives 63% (n = 1,600); Potency, µM (highest dose often 46.1 µM), usual class: inhibitors; note: nearly all actives have a fitted effect of over 65% in size
HepG2 tox-2 = qHTS for Inhibitors of TGF-b: Cytotox Counterscreen for Cherry Picks | shares compounds with TGFb SMAD3 inh | HepG2 CAGA-GFP viability, ATP luminescence, 18 h; cells stimulated with TGF-beta, 500 pg/mL | Potency, µM (doses to about 46.1 µM), usual class: inhibitors | actives 27% (n = 1,600); note: nearly all actives have a fitted effect of over 70% in size
TGFb CCL64 inh = qHTS for Inhibitors of TGF-b: CCL64 Cells Orthogonal Assay for Cherry Picks; shares compounds with TGFb SMAD3 inh; Potency, µM (titrated, usually from 46.1 µM), most hits filed as inhibitors; CCL64 CAGA-GFP reporter, TGF-b stimulated, GFP fluorescence, 18 h; actives 41% (n = 1,600); note: nearly all actives have a fitted effect of over 65% in size
TGFb COP inh = qHTS for Inhibitors of TGF-b: Hit Validation in HepG2 Cells using COP promoter; Potency, µM (top dose mostly 46.1 µM), usual class: inhibitors; AID 720537, 2013; shares compounds with TGFb SMAD3 inh; actives 3% (n = 1,600); HepG2 COP-GFP TGF-b reporter, GFP fluorescence, 18 h; cells stimulated by added recombinant TGF-beta; note: nearly all actives have a fitted effect of over 70% in size
Each line names hits and unclear results; the compound was inactive in the other large screens (follow-up assays come after a bar, where shown). Unless noted, calls come from the whole dose curve; as a rule, active = well fitted curve in the direction sought with a large enough effect; inconclusive = small, poorly fitted or top-dose-only effect, or another doubt; inactive = no such curve, though single readings can be large; an effect the other way counts as inactive or inconclusive.

S=C(NCCc1c[nH]c2ccccc12)NC1CCCC1	none
Cc1nn(-c2ccc(F)cc2)c(C)c1NS(=O)(=O)c1ccc2ccccc2c1	DT40 TDP1 CPT inconclusive, TDP1 cell noCPT inconclusive, TGFb SMAD3 inh 10µM, IL1B secr inh inconclusive | TGFb confirm inconclusive | HepG2 tox-2 inconclusive | TGFb CCL64 inh inconclusive | TGFb COP inh inactive
CCC(=O)c1cn(CC(=O)Nc2c(C)cccc2C)c2ccccc12	none
O=C(Nc1ccc(F)cc1)Nc1cc(OCC(F)(F)F)cc(OCC(F)(F)F)c1	HepG2 tox-1 8.9µM, DT40 TDP1 CPT 2.6µM, TDP1 cell noCPT 4.6µM, TGFb SMAD3 inh 4µM, IL1B secr inh -61 | TGFb confirm 6.5µM | HepG2 tox-2 inconclusive | TGFb CCL64 inh 7.3µM | TGFb COP inh inactive
CCOC(=O)CNC(=O)C1CCCCC1	none (no result: ASM inhibitor, IL1B secr inh)
COc1ccccc1OCc1ccc(C(=O)NCCN(C)C)o1	none
CC(=Nc1ccccc1)C1=C(O)C(Cc2ccccc2)NC1=O (stereo not drawn)	DT40 TDP1 CPT 0.0116µM, TDP1 cell noCPT 0.0058µM, TGFb SMAD3 inh inconclusive | TGFb confirm inconclusive | HepG2 tox-2 inactive | TGFb CCL64 inh 3.26µM | TGFb COP inh inactive
Cc1ccc(-c2nc(CS(=O)CC(=O)NCCc3ccc(Cl)cc3)c(C)o2)cc1 (stereo not drawn)	DT40 TDP1 CPT inconclusive, TDP1 cell noCPT inconclusive, TGFb SMAD3 inh inconclusive (no result: ASM inhibitor, IL1B secr inh)
Cc1ccc(NC(=O)COC(=O)C2(c3ccc(Cl)cc3)CCCC2)cc1	DT40 TDP1 CPT 23µM, TDP1 cell noCPT 23µM, TGFb SMAD3 inh 10µM, IL1B secr inh inconclusive | TGFb confirm inconclusive | HepG2 tox-2 inconclusive | TGFb CCL64 inh inconclusive | TGFb COP inh inactive
COc1ccc2cc(CNc3ccc(OC)c(OC)c3)c(=O)n(CC(=O)Nc3ccc(C)cc3)c2c1	none (no result: DT40 TDP1 CPT, TDP1 cell noCPT, ASM inhibitor, IL1B secr inh)
